This is a sample that favours compounds with a hit; in the whole collection about 1.8% have one here.
GRK2 aptamer HTS: inhibitors of human GRK2 displacing RNA aptamer; AID 488847; hit rate 0.59% among 330,000; P25098; bead flow cytometry, FAM-aptamer displacement from GRK2; inhibition of aptamer binding, % at 10 µM;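 active means inhibition of aptamer binding above 40%, roughly 3 SD of noise, on plates passing a quality check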;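 further: median bead fluorescence of bound FAM aptamer so fluorescent compounds give negative values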
PKD1 kinase inh: PKD1 (human) kinase inhibition. hit rate 0.056% among 200,000. inhibition, % (concentration not given with the values). PKD1 kinase fluorescence polarization assay
VLA-4 inh: inhibition in a human VLA-4 binding assay | hit rate 0.2% among 330,000 | inhibition, % (about 7 µM as worked out from the volumes in the protocol) | VLA-4 expressing cells, ligand binding flow cytometry | P13612
Target sequence (P13612 whole entry, looked up): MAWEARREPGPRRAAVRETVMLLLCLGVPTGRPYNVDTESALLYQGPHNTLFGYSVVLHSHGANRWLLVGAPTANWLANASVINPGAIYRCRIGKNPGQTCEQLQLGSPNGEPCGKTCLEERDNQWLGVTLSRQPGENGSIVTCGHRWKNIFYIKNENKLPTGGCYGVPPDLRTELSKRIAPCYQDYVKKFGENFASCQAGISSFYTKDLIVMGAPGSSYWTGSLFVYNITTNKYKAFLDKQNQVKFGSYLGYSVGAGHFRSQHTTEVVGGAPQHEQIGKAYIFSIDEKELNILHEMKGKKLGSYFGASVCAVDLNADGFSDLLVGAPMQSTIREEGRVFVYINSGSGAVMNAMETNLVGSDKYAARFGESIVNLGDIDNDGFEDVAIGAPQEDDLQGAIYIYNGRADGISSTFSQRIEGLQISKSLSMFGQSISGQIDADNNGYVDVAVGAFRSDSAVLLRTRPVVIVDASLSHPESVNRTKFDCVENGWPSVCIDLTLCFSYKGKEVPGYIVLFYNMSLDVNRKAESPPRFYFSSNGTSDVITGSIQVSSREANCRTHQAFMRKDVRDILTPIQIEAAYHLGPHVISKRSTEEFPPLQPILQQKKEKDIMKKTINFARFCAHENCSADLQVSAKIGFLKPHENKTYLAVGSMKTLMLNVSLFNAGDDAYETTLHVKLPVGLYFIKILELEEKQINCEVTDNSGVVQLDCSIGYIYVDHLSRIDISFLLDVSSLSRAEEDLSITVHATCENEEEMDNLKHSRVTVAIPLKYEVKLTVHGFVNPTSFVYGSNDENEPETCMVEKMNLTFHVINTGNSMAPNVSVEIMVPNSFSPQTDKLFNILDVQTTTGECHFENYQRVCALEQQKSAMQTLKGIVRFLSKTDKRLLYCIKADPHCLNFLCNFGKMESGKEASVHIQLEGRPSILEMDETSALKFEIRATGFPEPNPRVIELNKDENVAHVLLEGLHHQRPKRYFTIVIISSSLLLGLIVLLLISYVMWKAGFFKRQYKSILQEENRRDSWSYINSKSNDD
LANA-H2A inh: blocks KSHV LANA binding to histone H2A/H2B | Q9QR71 | cell-free LANA-H2A/H2B peptide, fluorescence polarization | inhibition, % (test concentration not listed) | hit rate 0.6% among 320,000 | AID 2629; in the data active means inhibition mostly above about 10%, no sharp cut-off; inactive means mostly below about 6.7%
DSG3 Ab inh: human desmoglein-3 autoantibody binding inhibition. P32926. DSG3-coupled beads, scFv-anti-DSG3-GFP binding, flow cytometry; hits give low values. binding (percent of control), % at 10 µM. hit rate 0.48% among 310,000;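 active means binding more than 3 SD below its plate's average and above zero; inconclusive means below that plate limit but binding exactly zero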;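 further: hits lower antibody fragment binding to DSG3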
HDAC3 inhib: blocks human histone deacetylase 3. recombinant HDAC3, fluorogenic peptide/trypsin coupled, fluorescence. inhibition, % at 8.3 µM. hit rate 0.15% among 320,000; in the data active means inhibition above about 26%, passing the limit was not always enough; inconclusive means no clear call, values can overlap the other calls
GRK2 inh confirm: human GRK2 inhibition confirmation, cherry pick 1; shares compounds with GRK2 aptamer HTS; bead-bound GRK2, FAM-aptamer displacement, flow cytometry; aptamer displacement, % at 10 µM; hit rate 4% among 2,000;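 active means aptamer displacement above 40%, near three times the noise of non-fluorescent compounds, on plates passing quality checks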;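 further: negative values mostly reflect intrinsic compound fluorescence rather than true enhancement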
Aptamer quench 1: quenches fluorescent RNA aptamer, GRK2 hit artifact; fluorescence change (kMESF span), kMESF (no concentration beside the values); Fluorescent RNA aptamer beads, quenching, flow cytometry; hits give high values; shares compounds with GRK2 aptamer HTS; 110 tested, under 10 active; AID 504521;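 active means compounds whose bead fluorescence drops by more than 37 kMESF across the dose range, marking them as dye quenchers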
FAM quench CP1: counter-screen for GRK2 aptamer inhibitors: fluorescent aptamer quenchers | Carboxyfluorescein RNA aptamer on beads, flow cytometry quenching; hits give low values | shares compounds with GRK2 aptamer HTS | fluorescence response (% of DMSO), % at 10 µM | AID 504580 | 2,000 tested, under 10 active;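 active means compounds that quench the bead-bound fluorescent RNA probe, cutting fluorescence to under half of the solvent control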;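 further: counterscreen run without GRK2 so only probe quenching by compound is measured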
GRK2 confirm 2: confirmation of human GRK2 inhibitors binding RNA aptamer site | inhibition of aptamer binding, % at 10 µM | shares compounds with GRK2 aptamer HTS | 360 tested, under 10 active | bead-bound GRK2, FAM-aptamer displacement, flow cytometry;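 active means inhibition of aptamer binding above 40%, about triple the noise seen with nonglowing compounds, on plates passing quality control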;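 further: negative values mostly come from compounds that fluoresce themselves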
FAM quench SP: counter-screen for GRK2 binding hits: quenchers of fluorescent RNA aptamer; shares compounds with GRK2 aptamer HTS; carboxyfluorescein RNA aptamer beads, flow cytometry quenching; hits give low values; fluorescence response vs DMSO, % at 10 µM; 360 tested, under 10 active; AID 588494;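 active means response vs DMSO under 50%, meaning signal dropped by over half, treated as fluorescence quencher; inconclusive means no clear call, values can overlap the other calls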;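 further: labelled aptamer on streptavidin beads without GRK2 as a quench counter-screen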
Each line names hits and unclear results; the compound was inactive in the other large screens (follow-up assays come after a bar, where shown). Unless noted, no stated cut-off is given here; in the data, active means inhibition above about 50%; inactive means the rest.

Cn1c2c(c(=O)n(C)c1=O)C(c1ccccc1Cl)CC(=O)N2 (stereo unspecified)	none
C[C@H](CO)N1C[C@H](C)[C@H](CN(C)Cc2cccc(F)c2)Oc2ncc(Br)cc2C1=O	none (no result: GRK2 aptamer HTS, PKD1 kinase inh, VLA-4 inh, LANA-H2A inh, HDAC3 inhib)
CSc1ccc(C2CC(=O)Nc3c2c(=O)n(C)c(=O)n3C)cc1 (stereo unspecified)	GRK2 aptamer HTS 85 (no result: PKD1 kinase inh) | GRK2 inh confirm inactive | FAM quench CP1 inactive
Cc1ccc(SCc2c(C(=O)N/N=C/c3ccc4c(c3)OCO4)nnn2-c2nonc2N)cc1	GRK2 aptamer HTS 51 (no result: PKD1 kinase inh) | GRK2 inh confirm inactive | FAM quench CP1 inactive
O=C(N/N=C/c1c(O)ccc2ccccc12)Nc1ccccc1	GRK2 aptamer HTS 43.0 (no result: PKD1 kinase inh) | GRK2 inh confirm inactive | FAM quench CP1 inactive
COc1ccccc1N(CCN1C(=O)c2cccc3cccc(c23)C1=O)C(=O)c1ccncc1	none (no result: DSG3 Ab inh)
Cc1ccc(C(=O)NCCc2nnc3ccc(SCC(=O)N4CCCCC4)nn23)cc1	none (no result: PKD1 kinase inh)
Cc1ccnc(NC(=O)c2cccc(S(=O)(=O)N3CCCc4ccccc43)c2)c1	none (no result: PKD1 kinase inh)
CN(CC(=O)Nc1ccc(Cl)cc1F)C1CCS(=O)(=O)C1 (stereo unspecified)	none (no result: PKD1 kinase inh, DSG3 Ab inh)
CSc1ccc(Cl)c(C(=O)N2CCN(c3ncccn3)CC2)c1	GRK2 aptamer HTS 43 (no result: PKD1 kinase inh) | GRK2 confirm 2 inactive | FAM quench SP inactive
Cn1c(NCc2ccccc2O)nc2ccccc21	GRK2 aptamer HTS 45 | GRK2 inh confirm inactive | FAM quench CP1 inactive
CC(C)(C)c1cc(CCC(=O)NCC2CCCO2)cc(C(C)(C)C)c1O (stereo unspecified)	none (no result: PKD1 kinase inh)
CCCCCC(=O)Nc1cccc(C2=NOC3(C2)C[C@@H](C(N)=O)N(C(=O)c2cc([N+](=O)[O-])cc([N+](=O)[O-])c2)C3)c1 (stereo partly specified)	none (no result: PKD1 kinase inh)
COc1ccc(NC(=O)c2ccco2)cc1NC(=O)c1ccc(C)cc1	none
C#CCOCCOCCOCCNc1nc(N2CCOCC2)nc(N2CCN(C(=O)[C@H](CO)n3cc([C@@H](N)C(C)C)nn3)CC2)n1	GRK2 aptamer HTS 74.0 (no result: PKD1 kinase inh) | GRK2 confirm 2 inactive | FAM quench SP inactive
COc1ccc(-c2cc(C(=O)NCCN3CCOCC3)no2)cc1OC	none (no result: PKD1 kinase inh)
Cc1ccc(C)c(N2CCN(C(=O)c3ccc(NC4=NC5CS(=O)(=O)CC5S4)cc3)CC2)c1 (stereo unspecified)	none (no result: PKD1 kinase inh)
CC(=O)NC1C(=O)N(CCN2CCOCC2)c2ccc(C)cc21 (stereo unspecified)	none (no result: PKD1 kinase inh)
Cc1cccc(S(=O)(=O)Nc2cc(Cl)ccc2N2CCOCC2)c1	GRK2 aptamer HTS 81.0 (no result: PKD1 kinase inh) | GRK2 inh confirm inactive | FAM quench CP1 inactive
COc1cc(Cl)c([C@@H]2C[C@H]3CN(c4ccccc4)C(=O)[C@]34CCCN24)cc1OC	GRK2 aptamer HTS 70 | GRK2 inh confirm inactive | FAM quench CP1 inactive
COc1ccc(/C=C/C(=O)c2cccc(-n3cnnn3)c2)cc1O	GRK2 aptamer HTS 98 (no result: PKD1 kinase inh) | GRK2 inh confirm inactive | FAM quench CP1 inactive
CC(=O)c1cccc(NC(=O)C(C)OC(=O)C2=NNC(=O)CC2)c1 (stereo unspecified)	none (no result: PKD1 kinase inh, DSG3 Ab inh)
Cc1cnc(NC(=O)C2CC(=O)N(c3ccc4c(c3)OCCO4)C2)s1 (stereo unspecified)	none (no result: PKD1 kinase inh)
COc1ccc(C(N)CCc2ccc(C)o2)cc1 (stereo unspecified)	GRK2 aptamer HTS 79 | GRK2 inh confirm inactive | FAM quench CP1 inactive
COc1ccc(-c2c(-c3cc(OC)cc(OC)c3)n(C)c3ccc(-c4ccc(N(C)C)nc4)cc23)cc1	none (no result: PKD1 kinase inh)
Cc1[nH]c(=O)c(C#N)c(C)c1CCC(=O)Nc1cc(S(C)(=O)=O)ccc1Cl	none (no result: PKD1 kinase inh, DSG3 Ab inh)
Cc1ccc(CSc2nnc(-c3ccc(S(=O)(=O)N4CCCC4)cc3)o2)cc1	GRK2 aptamer HTS 59 | GRK2 inh confirm inactive | FAM quench CP1 inactive
COc1cccc(NC(=O)CSc2ccc3nnc(-c4cccnc4)n3n2)c1	none (no result: PKD1 kinase inh)
Cc1c(C(=O)OC(C)C)sc(N)c1C(=O)OC(C)C	GRK2 aptamer HTS 70.0 | GRK2 confirm 2 inactive | FAM quench SP inactive
CCN(CC(=O)NCc1ccc(F)cc1)C(=O)C(C)Oc1cccc(Cl)c1 (stereo unspecified)	GRK2 aptamer HTS 79 (no result: PKD1 kinase inh) | GRK2 inh confirm inactive | FAM quench CP1 inactive
Cc1ccc(-c2cc([C@H]3[C@@H]4C=CCC[C@@]4(C)C(=O)N3Cc3ccccc3)ccc2F)cc1	none (no result: PKD1 kinase inh)
CC1(C)N([O-])c2cc([N+](=O)[O-])ccc2[N+]1=O	GRK2 aptamer HTS 68.0 (no result: PKD1 kinase inh) | GRK2 inh confirm inactive | FAM quench CP1 inactive
O=c1[nH]c(Cc2cccc(C(F)(F)F)c2)nc2ccccc12	none (no result: PKD1 kinase inh) | GRK2 inh confirm inactive | FAM quench CP1 inactive
CCOc1cccc(C(=O)Nc2ccccc2C(=O)N2CCOCC2)c1	none (no result: PKD1 kinase inh)
COc1cccc(NC(=O)c2cc3c(=O)n4ccccc4nc3n(CC(C)C)c2=N)c1	none
CCc1ccc2nc(NC(=O)Cn3cnc4ccccc4c3=O)sc2c1	none
CC(C)NC(=O)C(=O)NC1CCCCCC1	GRK2 aptamer HTS 54 | GRK2 inh confirm inactive | FAM quench CP1 inactive
CCCNC(=O)COC(=O)/C(C#N)=C/c1cc(C)n(CCC)c1C	none
CCc1cc2ccc(C)cc2nc1SCC(=O)Nc1cc(C)on1	none
Cc1ccc(C)c(NC(=O)CCN2C(=O)C3CC=CCC3C2=O)c1 (stereo unspecified)	GRK2 aptamer HTS 68 (no result: PKD1 kinase inh) | GRK2 inh confirm inactive | FAM quench CP1 inactive
O=C(OCC(=O)N1CCN(c2ccccc2)CC1)c1cc(Cl)ccc1[N+](=O)[O-]	none (no result: PKD1 kinase inh)
O=C(NC1CCCCC1)N1CCSC1=Nc1ccccc1	GRK2 aptamer HTS 43 | GRK2 inh confirm inactive | FAM quench CP1 inactive
COc1ccc([C@H]2Cc3cccc(O)c3C(=O)O2)cc1O	GRK2 aptamer HTS 85 (no result: PKD1 kinase inh) | GRK2 inh confirm inactive | FAM quench CP1 inactive
